Data on 14 compounds can be found in PubChem BioAssay (NCI).

Some test systems named below: T-47D breast; BT-549 breast; MDA-MB-435 melanoma; SW-620 colon; MCF7 breast; HCT-116 colon; HCC-2998 colon; KM12 colon.
What all share (assay): NCI-60 one-dose screen, 48 h (100 = growth as untreated, 0 = no growth, -100 = all killed)
Common to all, as to settings: 10 µM

Compounds without any hit were thinned out: in the full panel of roughly 83,000, 20% have a hit.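 Plates (96-well) were seeded with cells, treated with compound at one concentration, and incubated for 48 hours before percent growth was determined.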 Unmarked numbers belong to inactive results. Activity calls are given as the source filed them. The calls were made as follows: active = growth percent below 10; inactive = the rest.

With `CC(=O)COc1ccc(Cl)cc1Cl`, the growth was 98.7% in the experiment on T-47D breast; 111% with BT-549 breast; 102% in the experiment with MDA-MB-435 melanoma; 97.2% in the experiment with SW-620 colon; 104% in the experiment with MCF7 breast; 99.1% with HCT-116 colon. In addition, the figures for the growth in the experiment with HCC-2998 colon and with KM12 colon were 109% and 113%, respectively.

On to `CCN(CC)c1ccc(/C=C2\SC(=O)C(Nc3nnc(-c4cccnc4SCc4ccccc4)o3)C2=O)cc1` (configuration not stated), for which the growth with T-47D breast was 50.3%; in the experiment on BT-549 breast, 59.3%; in the experiment with MDA-MB-435 melanoma it was -24.6% (active); in the experiment with SW-620 colon it was 22.7%; with MCF7 breast, 14.3%; in the experiment with HCT-116 colon it was 5.84% (active). Besides, the growth in the experiment on HCC-2998 colon was 4.15% (active); in the experiment with KM12 colon, 10.3%.

Take `O=C(NCCNC(=O)c1ccc(F)cc1)Nc1ccc(-n2cc(-c3ccncc3)c(-c3ccc(Cl)c(O)c3)n2)cc1`: the growth with T-47D breast was 30.1%; in the experiment on BT-549 breast, -24.5% (active); with MDA-MB-435 melanoma it was -5.7% (active); with SW-620 colon, 15.1%; in the experiment with MCF7 breast it was 3.7% (active); with HCT-116 colon, -24.2% (active). Moreover, the growth in the experiment with HCC-2998 colon is -28.4% (active); with KM12 colon it was 0.713% (active).

With `O=[N+]([O-])c1cccc(/C=N/NC(=S)NC23CC4CC(CC(C4)C2)C3)c1`, the growth in the experiment on T-47D breast was 88.7%; in the experiment with BT-549 breast it was 100%; in the experiment on MDA-MB-435 melanoma it was 84.8%; in the experiment on SW-620 colon, 88.5%; in the experiment on MCF7 breast, 66.9%; in the experiment with HCT-116 colon, 61.1%. Further, the growth is 103% in the experiment on HCC-2998 colon and 95.2% in the experiment with KM12 colon.

As to `O=C(N/N=C/c1ccc([N+](=O)[O-])cc1)c1ccccc1Nc1cccc(C(F)(F)F)c1`, the growth in the experiment on T-47D breast was 95.1%; in the experiment on BT-549 breast, 77.8%; in the experiment on MDA-MB-435 melanoma, 103%; with SW-620 colon it was 102%; with MCF7 breast it was 111%; in the experiment on HCT-116 colon it was 53.9%. Also, the growth in the experiment on HCC-2998 colon was 99.5%; with KM12 colon, 141%.

For `OC[C@H]1OC([S-])[C@H](O)[C@@H](O)[C@@H]1O.[Au+]` (some centres not stated), the growth is 85.5% in the experiment with T-47D breast; 87.1% in the experiment on BT-549 breast; 83.3% in the experiment with MDA-MB-435 melanoma; 101% in the experiment with SW-620 colon; 72.8% in the experiment on MCF7 breast; 99% in the experiment on HCT-116 colon. The growth in the experiment with HCC-2998 colon was 112%; in the experiment with KM12 colon it was 114%.

Turning to `CNC(=O)c1cn(C2CC2)c2cc(N3CCN(C(=O)c4cc(OC)c(OC)c(OC)c4)CC3)c(F)cc2c1=O`, the growth was 79% in the experiment with T-47D breast; 112% in the experiment with BT-549 breast; 108% in the experiment on MDA-MB-435 melanoma; 103% in the experiment with SW-620 colon; 94.3% with MCF7 breast; 103% with HCT-116 colon. The growth with HCC-2998 colon was 113%; in the experiment on KM12 colon it was 102%.

In the case of `CC1C(=NC(=O)c2cnccn2)C(C)C(c2ccc(Cl)cc2)NC1c1ccncc1` (configuration not stated), the growth in the experiment with T-47D breast is 78%; in the experiment on BT-549 breast, 95.4%; with MDA-MB-435 melanoma, 96.9%; in the experiment with SW-620 colon, 111%; in the experiment on MCF7 breast it was 91.3%; in the experiment on HCT-116 colon it was 73.6%. Moreover, the results for the growth in the experiment on HCC-2998 colon and in the experiment with KM12 colon were 115% and 95.8%, respectively.

Turning to `COc1cc2c3c(n(C4CCN(C)CC4)c(=O)c2cc1OC)-c1cc2c(cc1C3=O)OCO2`, the growth is 31% in the experiment with T-47D breast; 59.7% with BT-549 breast; 84.5% with MDA-MB-435 melanoma; 56.2% with SW-620 colon; 24.8% with MCF7 breast; 40.8% with HCT-116 colon. Also, the growth in the experiment with HCC-2998 colon is 66.3%; in the experiment on KM12 colon it was 75.9%.

Regarding `CC[N+](CC)=c1ccc2nc3c(cc(NCc4ccccc4)c4ccccc43)oc-2c1`, the growth with T-47D breast is -55.9% (active); in the experiment on BT-549 breast, 39.4%; in the experiment on MDA-MB-435 melanoma, -98.9% (active); in the experiment with SW-620 colon, -82.5% (active); in the experiment with MCF7 breast, -82.2% (active); in the experiment on HCT-116 colon, -35.6% (active). Besides, the figures for the growth with HCC-2998 colon and in the experiment with KM12 colon were -94.8% (active) and -88.6% (active), respectively.

As for `COc1ccccc1-n1c(-c2sc(NC(C)=O)nc2C)n[nH]c1=S`, the growth in the experiment on T-47D breast was 106%; with BT-549 breast, 93.8%; with MDA-MB-435 melanoma, 105%; in the experiment with SW-620 colon, 108%; with MCF7 breast, 97.5%; in the experiment on HCT-116 colon, 98.3%. For the same compound, the growth in the experiment with HCC-2998 colon and in the experiment on KM12 colon was 108% in each case.

Turning to `CC(C)(C)OC(=O)N1CCc2c(sc3ncnc(N/N=C/c4cccc(Br)c4)c23)C1`, the growth is 20.2% in the experiment on T-47D breast; 79.4% with BT-549 breast; 34.3% in the experiment with MDA-MB-435 melanoma; 41.1% in the experiment with SW-620 colon; 5.3% (active) in the experiment on MCF7 breast; 29.6% with HCT-116 colon. For the same compound, the growth was 42.6% with HCC-2998 colon and 62.3% with KM12 colon.

Take `CC(C)(C)OC(=O)CN1CCc2c(sc3ncnc(N/N=C/c4cccc5ccccc45)c23)C1`: the growth is 26.4% with T-47D breast; 64.3% in the experiment on BT-549 breast; 27.6% with MDA-MB-435 melanoma; 33.9% in the experiment on SW-620 colon; -24.5% (active) in the experiment with MCF7 breast; 26% in the experiment on HCT-116 colon. The growth is 44.1% in the experiment with HCC-2998 colon and 53.1% with KM12 colon.

Consider `COc1ccc(/C=C2/SC(=S)NC2=O)c(OC)c1OC`, for which the growth was 63.2% in the experiment on T-47D breast; 91.1% in the experiment with BT-549 breast; 78.5% with MDA-MB-435 melanoma; 93.9% with SW-620 colon; 80.4% in the experiment on MCF7 breast; 85.8% in the experiment with HCT-116 colon. The results for the growth in the experiment with HCC-2998 colon and in the experiment with KM12 colon were 82.3% and 93.3%, respectively.
